# Experimental data published in PubChem BioAssay AID624483 (NMMLSC, 2012).
# About 11,000 (3.1%) of roughly 360,000 compounds were called active. Inconclusive results (about 2%) are left out. Rule as the data show it: active = fluorescence intensity above about 16000; inconclusive = no clear call, values can overlap the other calls; inactive = below that. The sample as a whole holds a higher share of actives than the screen did.
# Test: compound fluorescence in toxin protease inhibitor counterscreen, primary screen, artefact control for toxin protease inhibitor project, biochemical, multiplex microsphere, HTS (AID 624483)
# Settings: compound autofluorescence counterscreen, microsphere flow cytometry; active compounds read high
row,SMILES,fluorescence intensity
1,Cn1cc(CCC(=O)NC2CC2)c2ccccc21,3960 (inactive)
2,CC1(C)CC(N(Cc2ccccc2)C(=O)Cc2ccccc2)CCO1 (stereo not given),4030 (inactive)
3,CCCCN1C(=O)C(CC(=O)NCc2cccs2)CC(C(=O)N2CCCCCC2)=C1C (stereo not given),5770 (inactive)
4,CC(=O)Nc1ccccc1C(=O)OCC(=O)c1cccc2ccccc12,4440 (inactive)
5,CSc1nsc(SCC(=O)Nc2cc(C(=O)O)ccc2C)n1,4170 (inactive)
6,CC1=C(C(=O)OCC2CCCCC2)C(c2ccc(F)cc2)NC(=O)N1 (stereo not given),3520 (inactive)
7,CCOC(=O)C1CCN(Cc2coc3ccc(Cl)cc3c2=O)CC1,20400 (active)
8,Cc1c(Cl)cccc1NC(=S)NCC(O)c1ccccc1 (stereo not given),2920 (inactive)
9,CCOc1ccc(-c2nc(C)sc2CC(=O)O)cc1,22400 (active)
10,CCOC(=O)CC1=C(C(=O)OCC)C2(C(=O)N1)C(C(=O)OC)=C(N)Oc1ccccc12 (stereo not given),4280 (inactive)
11,COc1cccc(NC(=O)Nc2ccc(F)cc2)c1,3940 (inactive)
12,O=C(CN1CCSCC1)N/N=C/c1ccc(F)cc1F,23700 (active)
13,CCCN1Cc2cccc(C(=O)NCc3ccccc3)c2C1=O,16800 (active)
14,c1cnn(-c2cc(N3CCOCC3)ncn2)c1,17000 (active)
15,O=C1c2ccccc2-c2ncnc3c(N4CCOCC4)cc(N4CCOCC4)c1c23,4380 (inactive)
16,CCOc1ccc(NC(=O)c2ccc(NC(=O)COC(=O)c3ccc(NC(=O)CC#N)cc3)cc2)cc1,4430 (inactive)
17,Cc1sc(NC(=S)NC(=O)c2cccs2)nc1-c1ccc(CC(C)C)cc1,19900 (active)
18,CC(=O)Nc1ccc(NC(=O)CSc2nnc(COc3ccccc3C)n2CC2CCCO2)cc1 (stereo not given),3370 (inactive)
19,Cc1ccc(Sc2ccc(NC(=O)c3ccc(F)cc3)cc2C#N)cc1,4940 (inactive)
20,Cc1cccc(Nc2ccccc2C(=O)NCc2ccco2)c1C,3190 (inactive)
21,CC(=O)c1cccc(NC(=O)c2cc(C)nn2-c2ccccc2)c1,3940 (inactive)
22,Cc1cc(C)c(C)c(S(=O)(=O)Nc2cccnc2)c1C,6330 (inactive)
23,CC(C)NC(=O)C(=O)NCCN1CCN(S(=O)(=O)c2ccc(Cl)cc2)CC1,10600 (inactive)

row,SMILES,fluorescence intensity
1,Cc1ccc(S(=O)(=O)CCC(=O)OCC(=O)NCCc2ccc(S(N)(=O)=O)cc2)cc1,5910 (inactive)
2,CC(=O)NS(=O)(=O)c1ccc(N/C(N)=N/c2nc(C)cc(C)n2)cc1,3910 (inactive)
3,COc1ccc(CCn2c(NCCCN3CCOCC3)nc3c2c(=O)[nH]c(=O)n3C)cc1,4180 (inactive)
4,Cc1cc(C)c(NC(=S)N2CCCC2C(=O)O)c(C)c1 (stereo not given),2490 (inactive)
5,CC1(C(=O)NCc2ccc3c(c2)OCO3)CCN1CCc1ccccc1 (stereo not given),3940 (inactive)
6,CC(C)(C)OC(=O)N1CCN(C(=O)c2[nH]c(C(F)(F)F)nc2-c2ccccc2)CC1,5720 (inactive)
7,Cc1ccc(-n2c(C)cc(C(=O)CSc3nnc4ccccn34)c2C)cc1,2510 (inactive)
8,CCN(CC)C(=O)c1sc2nc(-c3ccccc3)ccc2c1N,4300 (inactive)
9,Cc1ccc(C)c(NS(=O)(=O)c2cc(Br)cnc2N)c1,2420 (inactive)
10,CCN(CC)C(=O)CSc1nc2ccccc2o1,2780 (inactive)
11,CCOc1cnc(-c2c(-c3ccccc3Cl)noc2C)o1,2480 (inactive)
12,COc1cnc(SCc2ccc(Cl)c(Cl)c2)nc1Cl,20800 (active)
13,CS(=O)(=O)N(CC(=O)Nc1ccc(Cl)c(Cl)c1)C1CCCCC1,21700 (active)
14,Cc1ccnc(NC(=O)c2ccoc2C)c1,2220 (inactive)
15,Cc1nc2nc(C)c(CCC(=O)N3CCN(c4ccccc4)CC3)c(C)n2n1,8430 (inactive)
16,CC(=O)N1CCN(C(=O)c2cc(-c3ccc(C)o3)nc3ccccc23)CC1,7930 (inactive)
17,COc1cc(NC(=O)CN2C(=O)NC(C)(c3ccc(OC(F)F)cc3)C2=O)cc(OC)c1OC (stereo not given),3820 (inactive)
18,O=C(/C(=N\O)n1cncn1)c1ccc(Br)cc1Br,21600 (active)
19,Cc1ccc(Cn2c(=N)c(S(=O)(=O)c3ccc(C)cc3)cc3c(=O)n4ccccc4nc32)cc1,4390 (inactive)
20,Cc1cc(C(=O)COc2ccc(Br)cc2F)c(C)n1C1CC1,4210 (inactive)
21,COc1ccccc1N(C)S(=O)(=O)c1ccc(C(=O)NC2CCCCCC2)cc1,5030 (inactive)
22,CC1(C(=O)Nc2cccc3cccnc23)CCN1C(=O)CCC1CCCC1 (stereo not given),3540 (inactive)
23,CCOC(=O)C1=C(c2ccccc2)NC(=O)NC1c1cc(OCC)c(O)c([N+](=O)[O-])c1 (stereo not given),3560 (inactive)

row,SMILES,fluorescence intensity
1,Nc1nc2c(ncn2[C@@H]2O[C@H](CNS(=O)(=O)N3CCc4ccccc4C3)[C@@H](O)[C@H]2O)c(=O)[nH]1,5780 (inactive)
2,COC(=O)c1nc2n(n1)C(c1ccc([N+](=O)[O-])cc1)C(C(=O)Nc1ccc(Cl)cc1)=C(C)N2 (stereo not given),2390 (inactive)
3,C/C(=N/OC(=O)c1c(-c2c(F)cccc2Cl)noc1C)c1cnccn1,3970 (inactive)
4,CCCCOc1ccc(-c2nnc(-c3ccco3)o2)cc1,21200 (active)
5,O=C(Nc1nc(-c2ccc3c(c2)OCO3)cs1)c1ccncc1,23200 (active)
6,CC(C)CCC(C)NC(=O)c1ccc2nccnc2c1 (stereo not given),4050 (inactive)
7,COc1ccc(Cn2c(=S)[nH]c3cc(C(=O)NCCCN4CCOCC4)ccc3c2=O)cc1,5500 (inactive)
8,O=C(Nc1nnc(Cc2ccc(Cl)cc2)s1)c1ccncc1,5560 (inactive)
9,CC(Oc1ccc(Cl)cc1Cl)C(=O)/C=C/N(C)C (stereo not given),18300 (active)
10,Cc1ccc(CN(Cc2cccnc2)C(=S)Nc2cc(Cl)ccc2C)cc1,4690 (inactive)
11,NS(=O)(=O)c1ccc(NC2=CC(c3ccc(F)cc3)N(c3ccc(S(N)(=O)=O)cc3)C2=O)cc1 (stereo not given),4340 (inactive)
12,CCCCNC(=O)CCNC(=O)c1ccc(C(C)(C)C)cc1,20300 (active)
13,CC=CCn1c(SCCCc2ccccc2)nc2c1c(=O)[nH]c(=O)n2C,3020 (inactive)
14,CCN(CC)C(=O)C1=C(C)N(Cc2ccc(C(C)(C)C)cc2)C(=O)C(CC(=O)NCc2cccc3ccccc23)C1 (stereo not given),3960 (inactive)
15,CC(=O)Nc1ccc(S(=O)(=O)NC2Cc3ccccc3C2)cc1,4250 (inactive)
16,COc1ccc(NS(=O)(=O)c2ccc(C(=O)Nc3c(C)n(C)n(-c4ccccc4)c3=O)cc2)cc1,2940 (inactive)
17,CCOC(=O)CN1C(=O)C(=O)c2cc(C)ccc21,3160 (inactive)
18,CS(=O)(=O)N(Cc1ccc(Cl)cc1)c1ccc(C(=O)NCCSCc2ccco2)cc1,10900 (inactive)
19,Cc1ccc(NC(=O)C2CCN(S(=O)(=O)c3ccc4c(c3)NC(=O)CO4)CC2)cc1C,6240 (inactive)
20,Cc1ccc(-c2csc(N(Cc3ccco3)C(=O)c3cccs3)n2)cc1,2850 (inactive)
21,O=C(NCC1CCCO1)c1cc2c(s1)CCCC2 (stereo not given),8290 (inactive)
22,CCOC(=O)Cn1c(CN(Cc2ccccc2)Cc2ccccc2)nc2c1c(=O)[nH]c(=O)n2C,11200 (inactive)
23,Cc1ccccc1OCC(=O)NCC(=O)OCC(=O)c1ccc2ccccc2c1,10600 (inactive)

row,SMILES,fluorescence intensity
1,CC(=O)c1ccc(NC(=O)Cn2c(=O)oc3ccccc32)cc1,3040 (inactive)
2,C(=C\c1ccccc1)/CSc1nnc(-c2cccnc2)n1Cc1ccco1,23400 (active)
3,COC(=O)c1ccc(CSc2nncn2N)cc1,4020 (inactive)
4,O=C(O)C1CCCCC1C(=O)Nc1ccc(Cl)cc1 (stereo not given),25300 (active)
5,COc1cccc(CNC(=O)COc2cc(O)c3c(c2)OC(C)(C)CC3=O)c1,5480 (inactive)
6,COc1ccc(Br)c(Cn2c(C)c(C(=O)NCc3cccs3)sc2=O)c1,5140 (inactive)
7,COCCNC(=O)C1(C)CCCN(Cc2cccc(F)c2)C1 (stereo not given),2750 (inactive)
8,O=C(NCCc1csc(-c2ccccc2)n1)c1ccccc1F,3720 (inactive)
9,Cc1cc(Br)ccc1SCC(=O)OCC(=O)NCc1ccc2c(c1)OCO2,2190 (inactive)
10,Cc1cccc(/C(N)=N/OC(=O)c2ccccc2Cl)c1,2520 (inactive)
11,COc1ccc(S(=O)(=O)NC(C)C(=O)N2CCCCCC2)cc1 (stereo not given),3500 (inactive)
12,CC(=O)Nc1c(-c2ccc(C)cc2)nc2ccc(Cl)cn12,2860 (inactive)
13,CN(C)CCNC(=O)C(C(=O)c1ccccc1)n1ccccc1=O (stereo not given),23600 (active)
14,CC1(C(=O)NCc2ccc(F)c(F)c2)Cc2c(-c3ccc4c(c3)OCO4)ccnc2O1 (stereo not given),2890 (inactive)
15,Cc1c(NC(=O)c2coc(=O)c(Br)c2)c(=O)n(-c2ccccc2)n1C,2950 (inactive)
16,O=S1(=O)CC(N2CCSCC2)CN1Cc1cn(Cc2cccc(Cl)c2)nn1 (stereo not given),5080 (inactive)
17,O=C(c1ccc2c(c1)OCCO2)C1CCN(S(=O)(=O)c2cccc(F)c2)CC1,17000 (active)
18,CCOC(=O)C1(C)CCCN(C(=O)c2ccc(N(C)C)cc2)C1 (stereo not given),9620 (inactive)
19,Cc1ccc(-c2nn(-c3ccccc3)cc2C(=O)NCCCN2CCCC2=O)cc1,4630 (inactive)
20,Cn1sc(=O)c2cc(S(=O)(=O)NC3CC3)ccc21,3800 (inactive)
21,NC(=O)Nc1cccc(C(F)(F)F)c1,23300 (active)
